# Test results: PubChem BioAssay (NCATS)
# Results filed as inconclusive are left out. Entries that show only a call come without a potency. Activity calls are given as the source filed them. Calls follow the shape of the dose curve; as a rule, active = well fitted inhibition curve with a large enough effect; inconclusive = small, poorly fitted or top-dose-only effect; inactive = flat fitted curve, though single readings scatter.
# Assay: qHTS to identify inhibitors of the type 1 interferon - major histocompatibility complex class I in skeletal muscle: primary screen against the NCATS LOPAC collection (AID 1347405);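 also: lytic HiBiT luminescence reporting HLA-B protein level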
# Details: iHSKM muscle cells, IFN-b-induced MHC-I HiBiT luminescence, 24 h; series mostly up to 45.9 µM
# Procedure, shortened: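 CRISPR-engineered immortalized human myoblasts (C25cl48) with HiBiT fused to endogenous HLA-B*08:01, stimulated with 4 ng/ml IFN-beta. LOPAC compounds tested as a 7-point 1:4.3 titration (top 46 uM final), 24 h at 37 C; lytic HiBiT luminescence read.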
row,SMILES,Potency
1,CCCn1c(=O)c2c(ncn2C)n(CCC)c1=O,inactive
2,CC(O)C(O)[C@H]1CNc2nc(N)[nH]c(=O)c2N1 (stereo partly drawn),inactive
3,CNc1cc(NS(=O)(=O)c2ccc(N)cc2)nc(NC)n1,inactive
4,COC(=O)C(N)Cc1ccc(Cl)cc1 (stereo not drawn),inactive
5,O=c1[nH]c(=O)c2nc3ccccc3nc2[nH]1,inactive
6,OC[C@H]1NC[C@@H](O)[C@@H]1O,inactive
7,NC(=O)CNCCC(c1ccccc1)c1ccccc1,inactive
8,O=C(O)C1CCNCC1,inactive
9,CN(CC[C@@H](Oc1ccc(C(F)(F)F)cc1)c1ccccc1)CC(=O)O,inactive
10,CC(C)Cn1c(=O)n(C)c(=O)c2[nH]cnc21,inactive
11,NC1(C(=O)O)CCCCC1,inactive
12,N[C@H](C(=O)O)[C@H](O)C(=O)O,inactive
13,C=C(C)C1CC=C(C(=O)O)CC1 (stereo not drawn),inactive
14,NCC(O)C1CCCCCCC1 (stereo not drawn),inactive
15,CC(C)[C@@H]1CC[C@@H](C)C[C@@H]1P(=O)(c1ccccc1)c1ccccc1,inactive
16,C#CCn1c(=O)c2c(ncn2C)n(C)c1=O,inactive
17,CN1CCC2(CCN3CCc4c(oc5ccccc45)C3C2)N(C)C1=O (stereo not drawn),inactive
18,C[C@](Cc1ccc(O)c(O)c1)(NN)C(=O)O,inactive
19,C[C@H](NC(=O)/C(C#N)=C/c1ccc(O)c(O)c1)c1ccccc1,inactive

row,SMILES,Potency
1,C[C@H]1CC2C3CCC4=CC(=O)C=C[C@]4(C)[C@@]3(Cl)[C@@H](O)C[C@]2(C)[C@@]1(O)C(=O)CO (stereo partly drawn),inactive
2,O=c1ccn([C@@H]2O[C@H](COP(=O)(O)OP(=O)(O)O)[C@@H](O)[C@H]2O)c(=O)[nH]1,inactive
3,N=C(N)c1ccccc1,inactive
4,CC1CCN=C(N)S1 (stereo not drawn),inactive
5,O=c1oc(Cl)c(Cl)c2ccccc12,inactive
6,C=CCN1CCc2cc(O)c(O)cc2C(c2ccccc2)C1 (stereo not drawn),inactive
7,CNC(=O)c1cc2c(cn1)[nH]c1ccccc12,inactive
8,Cc1nc(N=Nc2ccc(C(=O)O)cc2)c(COP(=O)(O)O)c(C=O)c1O,inactive
9,Cc1cccc(C2CN(C)CCc3c2cc(O)c(O)c3Cl)c1 (stereo not drawn),inactive
10,[N-]=[N+]=Nc1ccc(C(=O)CSC[C@H](NC(=O)CC[C@H](N)C(=O)O)C(=O)NCC(=O)O)cc1,inactive
11,CCCCCC(O)CCCC(=O)O (stereo not drawn),inactive
12,NCC(O)c1ccc(O)c(O)c1 (stereo not drawn),inactive
13,O=C(OCCN1CCOCC1)C1(c2ccccc2)CCCCC1,inactive
14,O=C(O)/C(=C/c1c(C(=O)O)[nH]c2cc(Cl)cc(Cl)c12)c1ccccc1,inactive
15,O=C(O)CCC/C=C\C[C@@H]1[C@@H](/C=C/[C@H](O)C2Cc3ccccc3C2)[C@@H](F)C[C@@H]1O,inactive
16,NC1CONC1=O (stereo not drawn),inactive
17,CCCCCCN(CCCCCC)C(=O)Cc1c(-c2ccc(F)cc2)[nH]c2ccccc12,inactive
18,CNc1ncnc2c1ncn2[C@H]1C[C@H](OP(=O)(O)O)[C@@H](COP(=O)(O)O)O1,inactive
19,CC(C)(C)c1cc(/C=C(\C#N)C(N)=S)cc(C(C)(C)C)c1O,inactive
